High-throughput results deposited in PubChem BioAssay by several laboratories.
Shown are actives, neighbours in structure and some others; about 4.3% of the full set was active somewhere.
esBAF inh = SWI/SNF esBAF complex inhibition; hit rate 2% among 350,000; AID 602393; reporter increase, % at 12.5 µM; mouse ES cells, Bmi1-luciferase knock-in reporter, 24 h; 100% = twice the neutral-well signal; in the data active = activation above about 40%; inconclusive = no clear call, values can overlap the other calls;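 also: 0% = median of the plate's neutral control wells and 100% = double that signal; a rise in the Bmi1 reporter signal indicates esBAF inhibition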
HSF-1 act = increases HSF-1 driven luciferase reporter signal. NIH3T3-HGL HSF-1 luciferase reporter, MG132, 8 h; 100% = twice DMSO control signal. activation, % at 9 µM. hit rate 1.7% among 300,000. AID 504408;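 active = mean replicate activation of at least 50% with a set share of replicates each reaching 50%; inconclusive = only one of those two conditions met; inactive = mean below 50% and too few replicates reaching it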;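 also: 0% = median of the neutral control wells and 100% = twice that signal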
HSF1 inhib = HSF1 inhibition; NIH3T3-HGL HSE-luciferase, MG132-induced, luminescence 8 h; hits give low values; hit rate 0.77% among 300,000; AID 2098; activity change, negative = inhibition, % at 7.5 µM (by protocol);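 active = more than half of replicate wells show activity change below -50%, luminescence cut by over half; inconclusive = some wells, but at most half, below -50%; inactive = no replicate well below -50%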;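 also: luciferase reports HSF-1 transcriptional activity via heat shock element; 0% = median of DMSO wells and -100% = zero luminescence signal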
Wnt act = activates Wnt/beta-catenin signaling in a reporter cell assay; AID 743398; activator, plate reader; activation, % at 9.35 µM; hit rate 1.2% among 300,000; in the data active = activation above about 30%, passing the limit was not always enough; inconclusive = no clear call, values can overlap the other calls;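 also: 0% = neutral control wells and 100% = positive control wells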
SMARCA2 act = activators of SMARCA2 function | MG213 cells, MMTV-luciferase reporter, dexamethasone, overnight | hit rate 1% among 370,000 | activation, % at 9.1 µM; in the data active = activation above about 7.8%;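 also: 0% = vehicle wells and 100% = reference activator wells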
MITF TRPM1 HTS = increases MITF-driven TRPM1 promoter luciferase signal; activation, % at 12.5 µM; SK-MEL-5 TRPM1-promoter luciferase, 24 h; % of positive control, neutral wells = 0; AID 588334; hit rate 0.75% among 300,000;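 active = mean activation of at least 80% with every replicate also reaching 80%; inconclusive = mean reaches 80% but some replicate falls short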;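 also: 0% = neutral control wells and 100% = parthenolide positive control wells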
esBAF Ring1 qPCR = esBAF inhibition confirmed by Ring1 de-repression | shares compounds with esBAF inh | mouse ESC E14, Ring1 mRNA RT-qPCR fold change | fold change at 33 µM | 550 tested, under 10 active | AID 743176;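 active = Ring1 gene expression raised more than 2-fold over untreated cells in both replicates at either tested dose; inconclusive = only one replicate above 2-fold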;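 also: Ring1 transcript normalised to actin housekeeping signal by TaqMan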
Fgf4 repress = esBAF inhibition confirmed by Fgf4 repression | Fgf4 expression fold change at 33 µM | shares compounds with esBAF inh | hit rate 4% among 550 | mouse ESC E14, Fgf4 mRNA qPCR fold change; hits give low values;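 active = Fgf4 expression under 0.8 fold of control in both repeat measurements at one or both tested doses; inconclusive = under 0.8 fold in just a single repeat measurement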;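 also: Fgf4 transcript normalised to actin in duplex TaqMan qPCR; cells exposed to compound for 24 h before lysis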
esBAF Bmi1 qPCR = de-represses Bmi1 in mouse ESCs, confirming esBAF inhibition; shares compounds with esBAF inh; 550 tested, under 10 active; mouse ESE14 ES cells, Bmi1 mRNA qPCR fold; hits give high values; fold change at 33 µM;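 active = Bmi1 expression fold change above 6 at either tested concentration, seen in replicate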;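 also: higher fold means more Bmi1 de-repression and stronger esBAF inhibition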
A549 cytotox = cytotoxicity in A549 cells. shares compounds with esBAF inh. plate reader. cell viability change % (negative = cytotoxic), % at 25 µM, hits read low. 550 tested, under 10 active; call rule not given here
HepG2 cytotox SP = cytotoxicity in HepG2 cells | activity change, negative = inhibition, % at 25 µM | plate reader; hits give low values | AID 743189 | shares compounds with esBAF inh | hit rate 4% among 550; in the data active = activity change below about -50%
HEK293 cytotox SP = HEK293 cell cytotoxicity at single point; shares compounds with esBAF inh; activity change, negative = inhibition, % at 25 µM, hits read low; plate reader; hit rate 3% among 550; in the data active = activity change below about -38%, passing the limit was not always enough
An asterisk follows results filed as active; u = inconclusive; x = no result given.

SMILES | esBAF inh | HSF-1 act | HSF1 inhib | Wnt act | SMARCA2 act | MITF TRPM1 HTS | esBAF Ring1 qPCR | Fgf4 repress | esBAF Bmi1 qPCR | A549 cytotox | HepG2 cytotox SP | HEK293 cytotox SP
O=Cc1ccc(OCc2ccc3c(c2)OCO3)cc1 | 3 | 47 | 30 | 16 | 3 | x | x | x | x | x | x | x
c1ccc(CCc2nc(-c3cccnc3)no2)cc1 | 59* | 15 | 0 | x | 1 | 71 | 1.1 | 0.9 | 1.6 | -15 | -25 | -19
N#Cc1cccc(-c2ccc([C@@H]3[C@@H](CO)N4CCCCN(C(=O)Nc5cccc(F)c5)C[C@@H]34)cc2)c1 | 2 | x | x | x | x | x | x | x | x | x | x | x
Nc1n[nH]c(N)c1N=Nc1ccc(Cl)cc1 | 53* | -12 | -1 | -3 | -2 | 53 | 1.4 | 1.1 | 1.9 | 0 | 3 | 5
CO[C@@H]1CN(C)C(=O)c2ccc(NC(=O)C3CC3)cc2OC[C@@H](C)N(C(=O)c2ccncc2)C[C@@H]1C | -5 | x | x | x | x | x | x | x | x | x | x | x
COc1cccc(C(=O)c2cc3cc(Cl)ccc3[nH]2)c1 | 78* | 7 | 28 | 14 | 5 | 23 | 1 | u | 2.5 | -6 | -34 | 5
COc1ccc(NC(=O)Nc2ccc3[nH]ccc3c2)cc1 | x | 16 | 11 | 16 | 2 | x | x | x | x | x | x | x
CSCc1nc2sc(C(=O)Nc3nc(C)cs3)c(C)c2c(=O)[nH]1 | 60* | 31 | 17 | 4 | 4 | 49 | 1.2 | 1.1 | 1.3 | -3 | -19 | 2
C[C@H](CO)N1C[C@H](C)[C@@H](CN(C)S(=O)(=O)c2cn(C)cn2)Oc2ccc(NC(=O)Nc3cccc4ccccc34)cc2C1=O | 2 | x | x | x | x | x | x | x | x | x | x | x
O=c1[nH]c2c(=O)[nH]cnc2nc1-c1ccccc1 | x | 8 | 4 | -3 | -2 | x | x | x | x | x | x | x
O=C(CSc1nc2ccccc2c(=O)n1CCCO)NCc1ccccc1 | 0 | -21 | -6 | -14 | -3 | 9 | x | x | x | x | x | x
Cc1ccc2nc(N(CCN(C)C)C(=O)c3ccc4ccccc4c3)sc2c1 | 7 | 2 | 4 | x | x | 12 | x | x | x | x | x | x
CC1(C)CC(=O)C(C=Nc2ccncc2)=C(O)C1 | 2 | 0 | -7 | x | -2 | 0 | x | x | x | x | x | x
Cc1cccc(NC(=O)C2C3CCCCC32)c1 (stereo unspecified) | 67* | 13 | 9 | 7 | 6 | 45 | 0.95 | 0.87 | 1.6 | -13 | -4 | -6
COc1cc(OC)c2c(-c3cccc(/C=C/c4ccc(F)cc4)c3)cc(=O)oc2c1 | 86* | x | x | -1 | x | 96* | 1.1 | 0.92 | 2.7 | 3 | 29 | 12
Cc1cc(Cl)c(OCCN2C(=O)NC(C)(C)C2=O)c(Br)c1 | 1 | 13 | 4 | 3 | -3 | -1 | x | x | x | x | x | x
Cc1ccc(NC2=C(Cl)C(=O)OC2NC(=O)c2ccccc2)cc1 (stereo unspecified) | x | 5 | 8 | 3 | -3 | x | x | x | x | x | x | x
COc1ccc(CN(C)C[C@H]2OCCCC[C@H](C)Oc3ccc(N(C)C)cc3C(=O)N([C@H](C)CO)C[C@@H]2C)cc1 | -4 | x | x | x | x | x | x | x | x | x | x | x
O=C(Nc1ccc(SC(F)F)cc1)C12CCC(CC1)C2 | 56* | 18 | 0 | 12 | 1 | 42 | 1.2 | u | 1.7 | -5 | 26 | 1
O=C(Nc1ccc2c(c1)[C@H]1C[C@H](CC(=O)N3CCc4ccccc4C3)O[C@H](CO)[C@H]1O2)NC1CCCC1 | 25 | x | x | x | x | x | x | x | x | x | x | x
Cc1noc(C)c1NC(=O)Nc1ccc2c(c1)CC(=O)N([C@@H](C)CO)C[C@H](C)[C@@H](CN(C)C(=O)Nc1ccccc1)O2 | -1 | x | x | x | x | x | x | x | x | x | x | x
N#CC(c1ccccc1O)N1N=C(c2ccccc2)CC1c1ccccc1 (stereo unspecified) | 58* | 40 | 17 | 29 | -1 | 29 | 1.1 | 0.95 | 1.3 | -3 | 7 | -4
